Several values for one entry are separate records, joined by “and”; a condition that tells them apart may be missing. Equal entries are not always repeated. The panel holds about 83,000 compounds, 20% with a hit somewhere; the sample as a whole holds those more often.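 Assay: single dose, 48 h. Readout: percent growth (0 = no net growth; negative = cell death). Active: <10.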 Activity calls are given as the source filed them.
Assays:
Assay in all cases: NCI-60 one-dose screen, 48 h (100 = growth as untreated, 0 = no growth, -100 = all killed)
Conditions in all cases: 10 µM unless noted
SK-MEL-2 melanoma = test system: SK-MEL-2 melanoma
EKVX NSCLC = test system: EKVX NSCLC
SN12C renal = test system: SN12C renal
UO-31 renal = test system: UO-31 renal
TK-10 renal = test system: TK-10 renal
ACHN renal = test system: ACHN renal
CAKI-1 renal = test system: CAKI-1 renal
A498 renal = test system: A498 renal
CCRF-CEM leukemia = test system: CCRF-CEM leukemia
MOLT-4 leukemia = test system: MOLT-4 leukemia

Measured: growth

Nc1ccc(/C=N/Nc2ccnc3c(N)cccc23)c2cccnc12
inactive: SK-MEL-2 melanoma 87.9% | EKVX NSCLC 32.2% | SN12C renal 71.1% | CAKI-1 renal 31.9% | A498 renal 77%
active: UO-31 renal -58.8% | TK-10 renal -43.1% | ACHN renal -87.7% | CCRF-CEM leukemia -25.6% | MOLT-4 leukemia -37.5%

O=C(CCCCCCCCC(=O)N/N=C\c1ccccc1O)N/N=C\c1ccccc1O
active: CAKI-1 renal 9.16%
inactive: SK-MEL-2 melanoma 32% | EKVX NSCLC 26.3% | SN12C renal 21.6% | UO-31 renal 13.2% | TK-10 renal 46.4% | ACHN renal 14.7% | A498 renal 46.5% | CCRF-CEM leukemia 10.8% | MOLT-4 leukemia 15%

N#Cc1c(N)nnn1Cc1cc(=O)oc2ccc(O)cc12
inactive: SK-MEL-2 melanoma 117% | EKVX NSCLC 117% | SN12C renal 106% | UO-31 renal 90.5% | TK-10 renal 104% | ACHN renal 106% | CAKI-1 renal 107% | A498 renal 102% | CCRF-CEM leukemia 93.8% | MOLT-4 leukemia 109%

C=CCOc1ccc(/C=C2\SC(=S)N(CCc3ccc(O)cc3)C2=O)cc1
active: CCRF-CEM leukemia 5.72%
inactive: SK-MEL-2 melanoma 106% | EKVX NSCLC 91.4% | SN12C renal 84.4% | UO-31 renal 61.3% | TK-10 renal 106% | ACHN renal 94% | CAKI-1 renal 71.2% | A498 renal 65.6% | MOLT-4 leukemia 40.4%

Cc1ccc(C(=O)c2ccc(CC(=O)N=Nc3c(O)[nH]c4ccc(OC(F)(F)F)cc34)n2C)cc1
inactive: SK-MEL-2 melanoma 95.9% | EKVX NSCLC 75.5% | SN12C renal 95% | UO-31 renal 72.7% | TK-10 renal 137% | ACHN renal 93.8% | CAKI-1 renal 91.1% | A498 renal 86.7% | CCRF-CEM leukemia 99.1% | MOLT-4 leukemia 89.4%

O=C(Nc1cc(C(F)(F)F)cc(C(F)(F)F)c1)c1cc(Cl)ccc1O
active: SK-MEL-2 melanoma -40.3% | EKVX NSCLC 1.8% and 3.4% | SN12C renal -4.82% and -10.6% | UO-31 renal -64.4% and -19.6% | TK-10 renal -8.88% and 5.69% | ACHN renal -14% and 2.27% | CAKI-1 renal -20.5% and -23.8% | A498 renal -44.7% and -69.3% | CCRF-CEM leukemia -12.3% and -10.4% | MOLT-4 leukemia -38.9% and -44.7%

Cc1nnc(NS(=O)(=O)c2ccc(N=Nc3ccc(N)nc3N)cc2)s1
inactive: SK-MEL-2 melanoma 104% and 116% | EKVX NSCLC 104% and 105% | SN12C renal 92.3% and 105% | UO-31 renal 76.1% and 80.1% | TK-10 renal 112% and 111% | ACHN renal 103% and 110% | CAKI-1 renal 98% and 96% | A498 renal 99.7% and 123% | CCRF-CEM leukemia 100% and 105% | MOLT-4 leukemia 102% and 96.3%

CC(=O)c1nn(-c2ccccc2)/c(=N/N=Cc2cn(-c3ccccc3)nc2-c2cc3ccccc3oc2=O)s1
inactive: SK-MEL-2 melanoma 103% | EKVX NSCLC 97.2% | SN12C renal 105% | UO-31 renal 84% | TK-10 renal 103% | ACHN renal 101% | CAKI-1 renal 88.5% | A498 renal 120% | CCRF-CEM leukemia 101% | MOLT-4 leukemia 95.9%

N=c1ccccn1CCO
inactive: SK-MEL-2 melanoma 104% | EKVX NSCLC 121% | SN12C renal 98.1% | UO-31 renal 85.4% | TK-10 renal 109% | ACHN renal 102% | CAKI-1 renal 106% | A498 renal 89.9% | CCRF-CEM leukemia 102% | MOLT-4 leukemia 93.4%

NCCOCCOc1ccccc1
inactive: SK-MEL-2 melanoma 101% | EKVX NSCLC 106% | SN12C renal 103% | UO-31 renal 86.8% | TK-10 renal 90.9% | ACHN renal 106% | CAKI-1 renal 88.3% | A498 renal 97.3% | CCRF-CEM leukemia 91.9% | MOLT-4 leukemia 101%

O=C(N=Nc1c(O)[nH]c2ccccc12)Nc1ccc(Br)cc1
active: CCRF-CEM leukemia -43.8%
inactive: SK-MEL-2 melanoma 93.5% | EKVX NSCLC 86.6% | SN12C renal 99.3% | UO-31 renal 66.8% | TK-10 renal 90% | ACHN renal 83.7% | CAKI-1 renal 76.3% | A498 renal 72% | MOLT-4 leukemia 90.2%

OCCN1CCN(CC/C=C2\c3ccccc3Sc3ccc(Cl)cc32)CC1
inactive: EKVX NSCLC 80.8% and 60.3% | SN12C renal 63% and 64.3% | TK-10 renal 57.7% | ACHN renal 58.5% and 71.1% | CAKI-1 renal 53.5% | A498 renal 45.4% and 60.5%
46.5% (inactive) and -10.9% (active): SK-MEL-2 melanoma
active: MOLT-4 leukemia -52.7% and -10.3%
-17.7% (active) and 23.8% (inactive): CCRF-CEM leukemia
39.9% (inactive) and 2.89% (active): UO-31 renal

COc1ccc(C2=C(CN)C(O)NC(=NCC(=O)c3ccc4ccccc4c3)N2)cc1 (stereo not given)
inactive: SK-MEL-2 melanoma 99.9% | EKVX NSCLC 113% | SN12C renal 103% | UO-31 renal 81% | TK-10 renal 98.1% | ACHN renal 94.5% | CAKI-1 renal 94.5% | A498 renal 118% | CCRF-CEM leukemia 110% | MOLT-4 leukemia 98%

BrC1=C(Br)C(Br)(Br)C(Br)=C1Br
inactive: SK-MEL-2 melanoma 95.3% | EKVX NSCLC 109% | SN12C renal 86.2% | UO-31 renal 79.3% | TK-10 renal 97.8% | ACHN renal 88.5% | CAKI-1 renal 87.3% | A498 renal 109% | CCRF-CEM leukemia 17.5% | MOLT-4 leukemia 17.1%

COC(=O)c1nc(-c2ccccc2)oc1S(=O)(=O)N(C)CCO
inactive: SK-MEL-2 melanoma 82.1% | EKVX NSCLC 77.5% | SN12C renal 87.6% | UO-31 renal 59.2% | TK-10 renal 43.9% | ACHN renal 49.2% | CAKI-1 renal 54.7% | A498 renal 112% | CCRF-CEM leukemia 16.2% | MOLT-4 leukemia 45.2%

COc1cc2nc3cc([N+](=O)[O-])ccc3c(NCCNCC(C)(C)O)c2cc1OC
inactive: UO-31 renal 27.7% | CAKI-1 renal 16.1%
active: SK-MEL-2 melanoma -45.5% | EKVX NSCLC 7.08% | SN12C renal -17.1% | TK-10 renal 9.89% | ACHN renal 6.39% | A498 renal -48.8% | CCRF-CEM leukemia 0.0876% | MOLT-4 leukemia 5.85%

COc1cc(NS(=O)(=O)C(C)C)cc(-c2cc(-c3ccc(N4CCNCC4)cc3)cnc2N)c1
inactive: SK-MEL-2 melanoma 117% | EKVX NSCLC 109% | SN12C renal 64.6% | UO-31 renal 70% | TK-10 renal 115% | ACHN renal 93.2% | CAKI-1 renal 87.1% | A498 renal 75.3% | CCRF-CEM leukemia 66.7% | MOLT-4 leukemia 37.2%

COc1ccc(C/C(C)=C(/c2ccc(OCCN3CCCC3)cc2)c2ccc(OC(=O)NCc3ccccc3)cc2)cc1
inactive: SK-MEL-2 melanoma 104% | EKVX NSCLC 87.5% | SN12C renal 91.9% | UO-31 renal 59.9% | TK-10 renal 92.8% | ACHN renal 89.7% | CAKI-1 renal 97.7% | A498 renal 107% | CCRF-CEM leukemia 47.3% | MOLT-4 leukemia 40%

N#Cc1c(-c2cccc(F)c2)cc(-c2cccnc2)[nH]c1=O
inactive: SK-MEL-2 melanoma 110% | EKVX NSCLC 106% | SN12C renal 96.4% | UO-31 renal 90.2% | TK-10 renal 106% | ACHN renal 101% | CAKI-1 renal 95.9% | A498 renal 116% | CCRF-CEM leukemia 104% | MOLT-4 leukemia 99.7%

COc1ccc(C/C(C)=C(\c2ccc(O)cc2)c2ccc(OCCCN(C)C)cc2)cc1
inactive: SK-MEL-2 melanoma 88.4% | EKVX NSCLC 98.2% | SN12C renal 93.3% | UO-31 renal 77.7% | TK-10 renal 86.9% | ACHN renal 109% | CAKI-1 renal 107% | A498 renal 101% | CCRF-CEM leukemia 73.9% | MOLT-4 leukemia 68.8%

Cc1ccc(/C=C(\C#N)c2cc3ccccc3[nH]2)cc1
inactive: SK-MEL-2 melanoma 48.8% | EKVX NSCLC 74.7% | SN12C renal 50.3% | UO-31 renal 69.8% | TK-10 renal 82.6% | ACHN renal 85.6% | CAKI-1 renal 45.6% | A498 renal 57.2% | CCRF-CEM leukemia 46% | MOLT-4 leukemia 30.6%

CCC(=C(c1ccc(OCCCN(C)C)cc1)c1ccc(OCCCN(C)C)cc1)c1ccc(Cl)cc1
active: SK-MEL-2 melanoma -72.1% | EKVX NSCLC -86.8% | SN12C renal -94.1% | UO-31 renal -93.6% | TK-10 renal -85.2% | ACHN renal -95.8% | CAKI-1 renal -96.1% | A498 renal -86.3% | CCRF-CEM leukemia -67.9% | MOLT-4 leukemia -61.9%

CCOC(=O)c1cnn(CC(O)CC)c1NC(=O)NCc1ccccc1C(F)(F)F (stereo not given)
inactive: SK-MEL-2 melanoma 87.3% | EKVX NSCLC 91.8% | SN12C renal 101% | UO-31 renal 77.6% | TK-10 renal 101% | ACHN renal 102% | CAKI-1 renal 77.6% | A498 renal 105% | CCRF-CEM leukemia 84.9% | MOLT-4 leukemia 87.2%

Cc1cccc(Cc2cnc(NC(=O)CCCOc3ccc(Cl)cc3)s2)c1
inactive: SK-MEL-2 melanoma 67.2% | EKVX NSCLC 41.4% | SN12C renal 34.9% | UO-31 renal 19% | TK-10 renal 38.3% | ACHN renal 12.1% | CAKI-1 renal 27.1% | CCRF-CEM leukemia 16.3% | MOLT-4 leukemia 40.1%
active: A498 renal -2.46%

CCOc1ccc(C(=O)Cc2ccccc2)cc1
inactive: SK-MEL-2 melanoma 103% and 118% | EKVX NSCLC 98.5% and 101% | SN12C renal 103% and 105% | UO-31 renal 91.3% and 107% | TK-10 renal 85.1% and 92.3% | ACHN renal 107% and 115% | CAKI-1 renal 103% and 99.6% | A498 renal 79.6% and 87.5% | CCRF-CEM leukemia 97.6% | MOLT-4 leukemia 94.4% and 99.2%

— PubChem BioAssay (NCI)
